From PubChem BioAssay (NCI)
This is part of a sample that, as a whole, favours compounds with a hit. Of some 79,000 tested, about 15% had one in any assay. Activity calls are given as the source filed them. No stated cut-off is given here; in the data, active means growth inhibition above about 70%; inactive means the rest.

Assay: NCI Yeast Anticancer Drug Screen. Data for the rad50EPP+ strain (AID 151);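 further: 0% = growth of vehicle-treated control cultures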
Settings: S. cerevisiae rad50 mutant strain, stronger effect = higher value
Description: Growth inhibition of yeast strains with defined genetic alterations is measured as a screen for potential anti-cancer activity. Selected strains with alterations in DNA damage repair or cell cycle control were exposed to compounds and growth inhibition was measured relative to vehicle treated controls. The strain used in this assay is rad50EPP+

Measured: growth inhibition

O=c1[nH]c(=O)n(CCCO)cc1F
inactive: at 1.2 µM -14% | at 3.7 µM -7% | at 11.0 µM -9% | at 33.0 µM -10% | at 100.0 µM -2%

Cc1nc2ccc(Br)cc2c(=O)n1-c1ccc(NC2OCC(O)C(O)C2O)cc1 (stereo not given)
inactive: at 1.2 µM 1% | at 3.7 µM -1% | at 11.0 µM -1% | at 33.0 µM 5% | at 100.0 µM 13%

O=[N+]([O-])c1ccc2nnnn2c1
inactive: at 1.2 µM -2% | at 3.7 µM -1% | at 11.0 µM 15% | at 33.0 µM 50%
active: at 100.0 µM 79%

Cc1c(N=Nc2ccc(Cl)cc2)c(C)n(C2OC(CO)C(O)C(O)C2O)c(=S)c1C#N (stereo not given)
active: at 100.0 µM 81%
inactive: at 1.2 µM 5% | at 3.7 µM 19% | at 11.0 µM 40% | at 33.0 µM 66%

[O-]c1c2cc(-[n+]3c(-c4ccccc4)cc(-c4ccccc4)cc3-c3ccccc3)cc1COCCOCCOCCOCCOC2
inactive: at 1.2 µM -1% | at 3.7 µM 0% | at 11.0 µM 5% | at 33.0 µM 31% | at 100.0 µM 66%

c1ccc(C2=NNC3c4ccccc4-c4ccccc4N3C2)cc1 (stereo not given)
inactive: at 1.2 µM -2% | at 3.7 µM 1% | at 11.0 µM 5% | at 33.0 µM 27% | at 100.0 µM 35%

O=C1OC(/C=C/c2ccccc2)Sc2ccccc21 (stereo not given)
inactive: at 1.2 µM 5% | at 3.7 µM 5% | at 11.0 µM 13% | at 33.0 µM 18% | at 100.0 µM 23%

O=C1c2ccccc2C2CCC1c1ccccc12 (stereo not given)
inactive: at 1.2 µM 1% | at 3.7 µM -4% | at 11.0 µM -2% | at 33.0 µM 50% | at 100.0 µM 68%
